# According to PubChem BioAssay (Tox21):
# Inconclusive results are not listed. A call without a number means that no potency is given here. The source made the active and inactive calls. Calls follow the shape of the full dose curve.
# Target: Beta-2 adrenergic receptor (Homo sapiens) (UniProt P07550)
# Experiment: Adrenergic beta2 receptor (ADRB2) small molecule antagonists, cell-based qHTS assay (AID 1963592); also: nearly all actives have a fitted effect of over 50% in size
# Settings: CHO-ADRB2 cells, isoproterenol-stimulated cAMP HTRF ratio, 0.5 h; series mostly up to 92.4 µM; activity change, negative = inhibition: at the top concentration
# In short: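 Assay format: CHO-ADRB2 cells, 18-20hr seeding at 37C/5% CO2, then compound plus 1nM isoproterenol agonist mix for 0.5hr RT. Homogeneous time-resolved fluorescence cAMP detection after 1hr, expressed as 665/615 nm ratio.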
# Sequence of Beta-2 adrenergic receptor (Homo sapiens) (P07550 whole entry, looked up): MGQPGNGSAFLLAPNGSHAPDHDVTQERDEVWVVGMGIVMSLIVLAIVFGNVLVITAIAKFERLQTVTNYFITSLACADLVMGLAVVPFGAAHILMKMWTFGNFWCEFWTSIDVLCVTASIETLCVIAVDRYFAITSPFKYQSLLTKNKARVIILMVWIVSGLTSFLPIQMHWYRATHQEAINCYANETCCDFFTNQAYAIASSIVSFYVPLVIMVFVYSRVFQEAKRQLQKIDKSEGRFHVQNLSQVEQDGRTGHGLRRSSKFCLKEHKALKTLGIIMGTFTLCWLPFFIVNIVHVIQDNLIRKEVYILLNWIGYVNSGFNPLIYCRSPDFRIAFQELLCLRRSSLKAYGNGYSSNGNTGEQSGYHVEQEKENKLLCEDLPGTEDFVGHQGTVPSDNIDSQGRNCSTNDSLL
Compound,"activity change, negative = inhibition",Potency
O=c1cc(-c2ccccc2)oc2ccccc12,-28.7% (inactive),
O=C(O)c1cc2ccccc2cc1O,,inactive
CS(=O)(=O)c1ccc(Cl)cc1,,inactive
S=C(NC1CCCCC1)NC1CCCCC1,,inactive
O=C(O)CCCCCCCCCCCC(=O)O,,inactive
N[C@H](Cc1c[nH]c2ccccc12)C(=O)O,,inactive
CC[C@H](c1ccc(O)cc1)[C@@H](CC)c1ccc(O)cc1,-24.9% [at 42.5 µM] (inactive),
C=CC(C)(O)CCC=C(C)C (stereo not drawn),,inactive
O=[N+]([O-])c1ccc2nc[nH]c2c1,,inactive
CC(C)(c1cc(Br)c(O)c(Br)c1)c1cc(Br)c(O)c(Br)c1,,inactive
COC(=O)Nc1nc2ccc(Sc3ccccc3)cc2[nH]1,,inactive
CCN(CC)c1ccc2c(C)cc(=O)oc2c1,,inactive
CC(=O)OCc1ccccc1,,inactive
c1ccc2c(c1)-c1cccc3c1c-2cc1ccccc13,,inactive
OCC(CO)(CO)CO,,inactive
CN1Cc2c(N)cccc2C(c2ccccc2)C1 (stereo not drawn),,inactive
CCCc1ccc(O)cc1,0.588% (inactive),
Cc1cccnc1,,inactive

Compound,"activity change, negative = inhibition",Potency
CCC(C)c1ccccc1O (stereo not drawn),,inactive
CC1=CC[C@@H]2C[C@H]1C2(C)C,-16.3% [at 19 µM] (inactive),
OC1CCCC1,0.312% (inactive),
NS(=O)(=O)c1ccc(N2CCCCS2(=O)=O)cc1,4.98% [at 42.5 µM] (inactive),
N[C@@H](Cc1c[nH]c2ccccc12)C(=O)O,,inactive
CCCCCCCO,-1.72% (inactive),
N[C@@H](Cc1c[nH]c2ccc(O)cc12)C(=O)O,,inactive
CC(COCC(C)OC(=O)c1ccccc1)OC(=O)c1ccccc1 (stereo not drawn),,inactive
O=C(O)/C=C/c1ccccc1,7.25% (inactive),
CCCCCOC(C)=O,,inactive
CC(=O)OC1CC(C)OC(C)O1 (stereo not drawn),,inactive
COc1ccc(COC(C)=O)cc1,,inactive
CCCCCCCCCCCCOCCO,,inactive
Cc1ccc(C(C)C)cc1O,-24% (inactive),
Nc1ccc(S(=O)(=O)Nc2ccc(Cl)nn2)cc1,0.735% [at 42.5 µM] (inactive),
CC(C)(C)c1cc(Cc2cc(C(C)(C)C)c(O)c(C(C)(C)C)c2)cc(C(C)(C)C)c1O,,inactive
CCCCOCCOCCOC(=O)CCCCC(=O)OCCOCCOCCCC,,inactive
O=C(O)Cc1cccc(-c2cc(CCCCCCc3ccc(O[C@H]4O[C@H](CO)[C@@H](O)[C@H](O)[C@@H]4O)c(-c4cccc(CC(=O)O)c4)c3)ccc2O[C@H]2O[C@H](CO)[C@@H](O)[C@H](O)[C@@H]2O)c1,2.66% [at 0.349 µM] (inactive),

# Target: Beta-2 adrenergic receptor (Homo sapiens) (UniProt P07550)
# Experiment: Adrenergic beta2 receptor (ADRB2) small molecule agonists, cell-based qHTS assay (AID 1963593);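 also: CHO cells stably overexpressing human ADRB2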
# Settings: CHO-ADRB2 cells, cAMP HTRF, 30 min; series mostly up to 92.4 µM; activation: at the top concentration
# In short: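 CHO cells stably over-expressing ADRB2 were plated overnight at 37C, then dosed with compounds plus a stimulation mix containing 100uM IBMX and 25uM Ro-20-1724 for 0.5hr at room temperature. cAMP was measured by HTRF competition, 1hr.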
Compound,Potency,activation
O=C(O)c1cc2ccccc2cc1O,inactive,
CS(=O)(=O)c1ccc(Cl)cc1,,2.21% (inactive)
S=C(NC1CCCCC1)NC1CCCCC1,,11.7% (inactive)
O=C(O)CCCCCCCCCCCC(=O)O,inactive,
N[C@H](Cc1c[nH]c2ccccc12)C(=O)O,,-14.1% (inactive)
O=[N+]([O-])c1ccc2nc[nH]c2c1,,3.29% (inactive)
COC(=O)Nc1nc2ccc(Sc3ccccc3)cc2[nH]1,inactive,
CCN(CC)c1ccc2c(C)cc(=O)oc2c1,,8.44% (inactive)
CC(=O)OCc1ccccc1,,0.582% (inactive)
CN1Cc2c(N)cccc2C(c2ccccc2)C1 (stereo not drawn),,4.75% (inactive)
CCCc1ccc(O)cc1,,-44.3% (inactive)
Cc1cccnc1,,22.3% (inactive)
CCC(C)c1ccccc1O (stereo not drawn),,-5.39% (inactive)
OC1CCCC1,,-8.13% (inactive)
NS(=O)(=O)c1ccc(N2CCCCS2(=O)=O)cc1,,-21.8% [at 42.5 µM] (inactive)
N[C@@H](Cc1c[nH]c2ccccc12)C(=O)O,,-22.1% (inactive)
CCCCCCCO,inactive,
CC(COCC(C)OC(=O)c1ccccc1)OC(=O)c1ccccc1 (stereo not drawn),,3.92% (inactive)
O=C(O)/C=C/c1ccccc1,,0.258% (inactive)
CCCCCOC(C)=O,,10.5% (inactive)
CC(=O)OC1CC(C)OC(C)O1 (stereo not drawn),inactive,
COc1ccc(COC(C)=O)cc1,inactive,
CCCCCCCCCCCCOCCO,,17.1% [at 42.5 µM] (inactive)
Cc1ccc(C(C)C)cc1O,,-10.2% (inactive)
Nc1ccc(S(=O)(=O)Nc2ccc(Cl)nn2)cc1,,5.48% [at 42.5 µM] (inactive)
CC(C)(C)c1cc(Cc2cc(C(C)(C)C)c(O)c(C(C)(C)C)c2)cc(C(C)(C)C)c1O,,-14.8% (inactive)

# Target: D(2) dopamine receptor (Homo sapiens) (UniProt P14416)
# Experiment: Dopamine D2 receptor (DRD2) small molecule agonists, cell-based qHTS assay (AID 1963594); also: nearly all actives have a fitted effect of over 35% in size; also: potency is read from the fitted curve at half-maximal effect
# Settings: HEK293-DRD2 cAMP HTRF, agonist mode, 30 min; series mostly up to 92.4 µM; activation: at the top concentration
# In short: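 HEK293 cells stably expressing human DRD2, pre-treated with PDE inhibitor Ro20-1724 (0.1 mM final) and compound 10 min at room temperature, then stimulated with NKH477 (200nM […]) for 30 min. cAMP read by HTRF (665/620 nm).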
# Sequence of D(2) dopamine receptor (Homo sapiens) (P14416 whole entry, looked up): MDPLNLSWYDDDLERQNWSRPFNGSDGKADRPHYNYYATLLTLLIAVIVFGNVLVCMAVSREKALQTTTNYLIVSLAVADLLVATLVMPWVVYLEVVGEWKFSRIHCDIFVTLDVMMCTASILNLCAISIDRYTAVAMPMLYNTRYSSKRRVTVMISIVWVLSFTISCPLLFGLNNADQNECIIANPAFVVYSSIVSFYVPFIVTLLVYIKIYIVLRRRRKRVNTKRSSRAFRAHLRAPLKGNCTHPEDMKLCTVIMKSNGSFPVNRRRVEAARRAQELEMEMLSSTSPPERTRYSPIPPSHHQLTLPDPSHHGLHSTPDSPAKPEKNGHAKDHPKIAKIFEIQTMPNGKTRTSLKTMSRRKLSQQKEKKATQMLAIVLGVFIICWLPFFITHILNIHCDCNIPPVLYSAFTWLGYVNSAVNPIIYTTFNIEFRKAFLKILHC
Compound,activation,Potency
O=c1cc(-c2ccccc2)oc2ccccc12,2.87% (inactive),
O=C(O)c1cc2ccccc2cc1O,,inactive
CS(=O)(=O)c1ccc(Cl)cc1,,inactive
S=C(NC1CCCCC1)NC1CCCCC1,,inactive
O=C(O)CCCCCCCCCCCC(=O)O,,inactive
N[C@H](Cc1c[nH]c2ccccc12)C(=O)O,-3.53% (inactive),
CC[C@H](c1ccc(O)cc1)[C@@H](CC)c1ccc(O)cc1,,inactive
C=CC(C)(O)CCC=C(C)C (stereo not drawn),,inactive
O=[N+]([O-])c1ccc2nc[nH]c2c1,,inactive
CC(C)(c1cc(Br)c(O)c(Br)c1)c1cc(Br)c(O)c(Br)c1,,inactive
BrC1CCC(Br)C(Br)CCC(Br)C(Br)CCC1Br (stereo not drawn),,inactive
COC(=O)Nc1nc2ccc(Sc3ccccc3)cc2[nH]1,,inactive
CCN(CC)c1ccc2c(C)cc(=O)oc2c1,3.36% (inactive),
CC(=O)OCc1ccccc1,,inactive
c1ccc2c(c1)-c1cccc3c1c-2cc1ccccc13,,inactive
CN1Cc2c(N)cccc2C(c2ccccc2)C1 (stereo not drawn),0.46% [at 42.5 µM] (inactive),
CCCc1ccc(O)cc1,0.615% (inactive),
Cc1cccnc1,,inactive

Compound,activation,Potency
CCC(C)c1ccccc1O (stereo not drawn),1.05% (inactive),
CC1=CC[C@@H]2C[C@H]1C2(C)C,-0.279% [at 19 µM] (inactive),
OC1CCCC1,,inactive
NS(=O)(=O)c1ccc(N2CCCCS2(=O)=O)cc1,-4.45% [at 42.5 µM] (inactive),
N[C@@H](Cc1c[nH]c2ccccc12)C(=O)O,,inactive
CCCCCCCO,,inactive
N[C@@H](Cc1c[nH]c2ccc(O)cc12)C(=O)O,15.3% (inactive),
CC(COCC(C)OC(=O)c1ccccc1)OC(=O)c1ccccc1 (stereo not drawn),,inactive
O=C(O)/C=C/c1ccccc1,-0.551% (inactive),
CCCCCOC(C)=O,,inactive
CC(=O)OC1CC(C)OC(C)O1 (stereo not drawn),,inactive
COc1ccc(COC(C)=O)cc1,,inactive
NC[C@H](O)c1ccc(O)c(O)c1,,16.6 µM (active)
Cc1ccc(C(C)C)cc1O,-2.14% (inactive),
Nc1ccc(S(=O)(=O)Nc2ccc(Cl)nn2)cc1,2.84% [at 42.5 µM] (inactive),
CC(C)(C)c1cc(Cc2cc(C(C)(C)C)c(O)c(C(C)(C)C)c2)cc(C(C)(C)C)c1O,,inactive
CCCCOCCOCCOC(=O)CCCCC(=O)OCCOCCOCCCC,,inactive
O=C(O)Cc1cccc(-c2cc(CCCCCCc3ccc(O[C@H]4O[C@H](CO)[C@@H](O)[C@H](O)[C@@H]4O)c(-c4cccc(CC(=O)O)c4)c3)ccc2O[C@H]2O[C@H](CO)[C@@H](O)[C@H](O)[C@@H]2O)c1,-1.23% [at 0.349 µM] (inactive),
